Data reported in the supplement of paper PMC11417369.
± gives the standard deviation of the averaged measurements. The full ranking holds about 25,000 sequences; the median of “ln(normalized median fluorescence intensity)” is about 7.9, and the highest 2% start at about 11. What follows is part of a selection rich in the highest values, with near analogues and random picks from the rest.

These sequences were tested on PfAP2-I AP2 domain 3 (GST-tagged) (assay: gcPBM binding intensity (ln(normalized median fluorescence intensity)); higher = stronger DNA binding).
How it was run: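 For binding intensity, the highest Masliner-normalised natural-log median intensity across replicate spots of either probe orientation was taken. Protein bound to the array was stained with Alexa488 anti-GST antibody and scanned at 488 nm. The protein, GST-tagged P. falciparum DNA-binding domains from E. coli at about 25 μg on average, had been applied for 1 h to an Agilent 4 × 180k array of primer-extended double-stranded 36-bp intergenic genomic probes and negative controls.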

Sequence	gcPBM binding intensity (ln)
ATTATTTTATAATTCACACATAAATAAAAAAAAAAT [CACACA_site5290]	7.76 ± 0.32
ATTACACATATAGTAGTGCAATAACTCCAAAAAAAA	11.4 ± 0.6
ATATATATAATATAGGTGCACTACTTATTTAAAAAA	11.6 ± 0.2
GAATAAAAAAAAAAAAAAATTTATTTTATAATAAAA [CACACA_negctrl_site1514]	7.24 ± 0.49
AATATATTTTTATATTGTACAAAAGAAAAAAAATAT [XGTACX_site1689]	8.05 ± 0.48
TATTTTTTTTGTTAGGTGCATTTACATTTATTTTTA	10.8 ± 0.61
AAATTAAAGGCATAAAAGAAAATATTTAATAAAAAA [CACACA_negctrl_site1689]	7.71 ± 0.73
ATATATTATGGGTGTGCACACAATATTTATATGTTC [CACACA_site2270]	9.59 ± 0.23
TTTTTTTTTTTTTTTGTGCACAATATAATTTTTAAT [GTGCAC_site9747]	10.9 ± 0.52
AATATAAGGATATATACACACATAAATACATACATA [CACACA_site7859]	7.67 ± 0.59
TATATATTAATATTTACACACATGCGCACCCATAAA [CACACA_site2410]	9.86 ± 0.57
GTGTAGTAAAATCGATGTACGTACAAATCAATTATT [XGTACX_site7662]	8.06 ± 0.39
ATGTTAATAACTTGTGGTACTGTTATAATTTAGTAA [XGTACX_site2114]	7.71 ± 0.42
AAAAATATAATATAATGTACACATAAACAAAAAAAA [XGTACX_site3658]	7.92 ± 0.57
GAAATTTGTTATTGCACACAAATTTTTCTTTTTTTA [CACACA_site2339]	10.14 ± 0.028
ATAAGATAGGCATATACACACATTTATTTACAGATA [CACACA_site5754]	7.71 ± 0.67
ATATATATATTTATAGTGCATTTATATTAAAATATC [GTGCAC_site9818]	10.54 ± 0.021
TTTTCCATAAGAATTACACACAGAAAGGATAAGTAT [CACACA_site105]	8.04 ± 0.73
CGGACATACTAACGGACACACGTAAGAAAAAAAAAG [CACACA_site4504]	7.79 ± 0.58
AAAAAAAAGTTGTAAGTGCATGTATATAATAATATT	8.42 ± 0.54
AAAAAAGACCATGTTAGTACATAAGATTTTTTTCAT [XGTACX_site4298]	7.53 ± 0.57
TACTTATTTGATTGGGTGCATATATATAGTATGTAT [GTGCAC_site9845]	11 ± 0.73
TCGTAAACTTTATGCACACACATATACATATTTCAT [CACACA_site739]	10.2 ± 0.53
AAAAAAAATTATATTTGTACGCATTAAAAAATCTAA [XGTACX_site1616]	7.64 ± 0.26
AGGAAAATTATGAATGGTACAGAATATATTAGGAGA [XGTACX_site6282]	8.05 ± 0.74
